HT1080 IDH1KD tx – kills HT-1080 cells with IDH1 knockdown; Potency, µM (series often up to 46.1 µM), for inactives: top-dose activity, negative = toxicity, most hits filed as cytotoxic; HT-1080 IDH1 knockdown viability, ATP luminescence, 48 h; 360,000 compounds, 2% hits;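 note: potency is the fitted concentration of half-maximal effect; 0% = DMSO wells and -100% = cell-free medium wells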
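IDH1KD HT-1080 cells, 750/well, RPMI + 5% FBS; compound pinned after 2 h settling; 48 h, 37 °C; CellTiter-Glo luminescence; % activity normalised to DMSO and no-cell wells; curves fitted, classed by r2 and efficacy.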
ELG1 repair inh – blocks ELG1-dependent DNA repair in HEK293T cells; Potency, µM (doses to about 46.1 µM), inactives show at the highest dose activity change, negative = inhibition, usual class: inhibitors; 330,000 compounds, 2.3% hits; HEK293T ELG1-luciferase reporter, luminescence, 16 h; DNA damage induced by 5-fluorouridine; note: potency is the fitted concentration of half-maximal effect; nearly all actives have a fitted effect of over 55% in size
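Quantitative HTS, concentration-response format. 2,000 cells/well co-treated with 5-fluorouridine and compound, 16 hr in 5% CO2 at 37 °C; ONE-Glo luminescence read after 30 min.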
DT40 TDP1 CPT – DT40-hTDP1 cell growth loss with CPT | chicken DT40 Tdp1-/-;hTDP1 cells + 20 nM CPT, ATP luminescence, 48 h | Potency, µM (series often up to 46.2 µM), for inactives: at the top dose activity change, negative = growth inhibition, usual class: inhibitors | 420,000 compounds, 12% hits; note: potency is the fitted concentration of half-maximal effect; nearly all actives have a fitted effect of over 55% in size
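Chicken DT40 Tdp1-/- cells complemented with human TDP1, 400 cells/well, exposed to compounds plus 20 nM camptothecin for at least 48 h at 37 C; viability read as ATP content by CellTiter-Glo luminescence.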
TDP1 cell noCPT – qHTS for Inhibitors of human tyrosyl-DNA phosphodiesterase 1 (TDP1): qHTS in cells in absence of CPT | DT40 Tdp1-/- hTDP1 cells, no CPT, ATP luminescence, 48 h | Potency, µM (doses to about 46.2 µM), without a hit: at the highest dose activity change, negative = growth inhibition, usual class: inhibitors | 420,000 compounds, 15% hits | AID 686978, 2013; note: potency is the fitted concentration of half-maximal effect; nearly all actives have a fitted effect of over 55% in size
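Stably hTDP1-transfected Tdp1-null chicken DT40 cells were treated with library compounds minus camptothecin and grown for at least 48 hr at 37 °C, after which cellular ATP was quantified by luminescence.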
HT1080NT lethal – kills 2HG-producing HT-1080-NT fibrosarcoma cells. HT-1080-NT fibrosarcoma viability, CellTiter-Glo ATP luminescence, 48 h. Potency, µM (highest dose often 46.1 µM), for inactives: top-dose activity, negative = less viability, hits mostly cytotoxic. 360,000 compounds, 1.6% hits;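 note: NT is the 2HG producing partner of a matched IDH1 knockdown line; potency is the fitted concentration of half-maximal effect; 0% = DMSO-treated cells and -100% = media-only wells without cells; nearly all actives have a fitted effect of over 55% in size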
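HT-1080-NT; 750 cells/well; 5% FBS RPMI; 48 h compound, 37 degrees C; CellTiter-Glo luminescence; curve fitting and curve-class assignment.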
IL-1B inflam inh – inhibitors of inflammasome signaling (IL-1 beta secretion). THP-1 LPS/ATP IL-1B secretion, AlphaLISA, 16 h; stronger effect = lower value. activity change, % at 57.5 µM. 360,000 compounds, 4.7% hits; in the data active = activity change below about -50%; inconclusive = mostly about -30% to -49%
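Secreted IL-1B measured by AlphaLISA bead assay after 16 h compound exposure of THP-1 cells; compounds (final up to 57.5 uM) added 1 h before LPS (250 ng/mL) and ATP (1.25 mM) stimulation; lower signal means less secretion.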
* = called active by the depositor; ? = inconclusive; . = no result given; [ ] = another dose, or the depositor's remark. Hits are enriched below; roughly 19% of the tested compounds scored in any of these assays. Unless noted, calls come from the whole dose curve; as a rule, active = well fitted curve in the direction sought with a large enough effect; inconclusive = small, poorly fitted or top-dose-only effect, or another doubt; inactive = no such curve, though single readings can be large; an effect the other way counts as inactive or inconclusive. Unless noted, % is set by controls: 0 for no effect and ±100 for the full control effect.

SMILES	HT1080 IDH1KD tx	ELG1 repair inh	DT40 TDP1 CPT	TDP1 cell noCPT	HT1080NT lethal	IL-1B inflam inh
Cc1ccc(CSc2nc3ccccc3c(=O)n2CCCC(=O)NCc2ccco2)cc1	?	-5%	?	12µM*	15%	17
CC1CCN(CC(=O)N2c3ccccc3CC2C)CC1 (stereo not drawn)	16%	0%	3%	-11%	8%	-8
Nc1nc(Sc2c([N+](=O)[O-])cc(C(F)(F)F)cc2[N+](=O)[O-])n[nH]1	?	9%	7.3µM*	21µM*	?	-100*
COc1cc(C(=O)Nc2ccc3c(c2)CCCN3C(=O)c2ccco2)c([N+](=O)[O-])cc1OC	-1%	?	-4%	-25%	0%	-7
CS(=O)(=O)Nc1cccc(-c2cncnc2NCc2ccccc2)c1	.	.	-3%	10%	.	.
Cc1ccc(N2C(=O)/C(=C/c3cccnc3)SC2=S)cc1	6%	12%	1%	-28%	14%	-6
O=C(c1cscn1)N1CCOc2ccc(CN3CCC(Oc4cccnc4)CC3)cc2C1	.	.	?	0.29µM*	.	.
O=C(c1ccc(-c2ccccc2Cl)o1)N1CCCCCCC1	?	.	?	23µM*	?	?
CC(=O)c1cccc(OCC(=O)N(C)CC(=O)Nc2ccc(F)cc2)c1	-1%	8%	-19%	2%	10%	5
COCCN(Cc1cc2cc(C)ccc2nc1Cl)C(=O)Nc1ccccc1OC	10%	21µM*	16µM*	16µM*	9%	-5
O=C(CSc1nccn1Cc1ccc(Cl)cc1)NC1CCCC1	.	.	-22%	-2%	.	.
O=[N+]([O-])c1cc2oc3c(c2c(C=NCc2ccccc2)c1O)CCCC3	-1%	7%	8.2µM*	15µM*	-1%	3
COc1ccc(CCNC(=O)COC(=O)c2cc(Cl)nc(Cl)c2)cc1	0%	18%	-1%	1%	9%	-1
O=C1c2cccc(O)c2C(=O)c2c(O)cc(CO)cc21	6%	.	-25%	-33%	1%	-19
CO/N=C(/C(=O)N[C@@H]1C(=O)N2C(C(=O)[O-])=C(C[n+]3ccn4ncccc43)CS[C@H]12)c1nsc(N)n1	.	.	6%	-14%	.	.
O=C(NCc1ccccc1)C(c1ccc(-c2ccccc2)cc1)N1CCN(CCN2CCOCC2)CC1 (stereo not drawn)	?	.	16µM*	21µM*	?	-20
CC1(C(=O)NCc2cccc3ccccc23)CCN1Cc1ccc(OC(F)(F)F)cc1 (stereo not drawn)	?	.	?	?	?	-30
O=c1c(-c2ccco2)nc2ccccc2n1C(c1ccccc1)c1nc2ccccc2[nH]1 (stereo not drawn)	?	.	16µM*	23µM*	?	-8
COc1ccc(-c2nc(C#N)c(NC(C)C)o2)cc1	-3%	?	-19%	-10%	-1%	-50*
Cc1cccc(NC(=O)CCC2CCN(C(=O)c3ccc(C)s3)CC2)c1	-2%	4%	-20%	4.1µM*	-2%	10
Cc1ccc2cc(CCNS(=O)(=O)c3ccc(F)cc3)c(=O)[nH]c2c1	6%	-16%	21µM*	18µM*	12%	-3
Cc1ccc(NC(=O)Cc2nnc(SCC(=O)c3ccc(Br)cc3)n2C)cc1	11µM*	-1%	?	?	?	30
Cc1cccc(C(=O)Nc2nnc(S(=O)(=O)N3CCC(C)CC3)s2)c1	0%	-4%	?	?	-13%	25
COc1ccc(CC(=O)NCCS(=O)(=O)N2CCN(c3ccccc3OC)CC2)cc1	-11%	?	29µM*	?	-12%	1
COCCn1c(=O)c2c(nc3n2CCCN3CCc2ccccc2)n(C)c1=O	3%	-12%	4%	-8%	0%	38
SMILES	HT1080 IDH1KD tx	ELG1 repair inh	DT40 TDP1 CPT	TDP1 cell noCPT	HT1080NT lethal	IL-1B inflam inh
CC1=C(C(=O)N2CCOCC2)CC(CC(=O)NCCc2ccccn2)C(=O)N1Cc1ccc(C(C)(C)C)cc1 (stereo not drawn)	2%	.	-24%	-18%	-6%	26
O=C(Nc1ccc([N+](=O)[O-])cc1)c1cn(-c2ccccc2)nc1-c1cc2ccccc2o1	-3%	4%	8.2µM*	10µM*	-1%	5
CN(C)c1nc(SCC(=O)Nc2ccc(Cl)c(Cl)c2)nc(N2CCOCC2)n1	-18%	-1%	-75%	23µM*	-12%	-9
CC(C)CN1CC[C@@]2(CCCN(C(=O)c3csnn3)C2)C1	.	.	-24%	?	.	.
CC(=O)Nc1ccc(NC(=O)C(=O)NCC(c2ccco2)N2CCc3ccccc3C2)cc1 (stereo not drawn)	?	-22%	16µM*	21µM*	?	-3
CCOC(=O)C(=CNc1ccc2c(c1)c1ccccc1n2CC)C(=O)OCC	-11%	-3%	15µM*	8.2µM*	-16%	0
CCOC(=O)c1c(C)n(C)c2ccc(OC(C)=O)cc12	1%	20%	-10%	-15%	8%	-15
O=C(OCC(=O)c1c[nH]c2ccccc12)c1ccco1	4%	?	-18%	-21%	0%	0
CC1CN(S(=O)(=O)c2ccc(C(=O)Nc3nnc(-c4ccc5c(c4)CCCC5)o3)cc2)CC(C)O1 (stereo not drawn)	-25%	2.6µM*	6.5µM*	12µM*	-23%	2
Cc1ccc(-c2ccc(/C=C/C(=O)c3ccccc3)o2)cc1	2%	?	?	23µM*	-5%	-79*
Cc1cccc(C)c1Nc1ncccc1C(=O)O	.	.	-8%	-8%	.	.
CC(C)c1c(C(=O)NCC(C)(C)N2CCOCC2)cnn1-c1nccc(-c2ccccc2F)n1	.	.	-14%[9.04 µM]	?	.	.
O=C(Nc1ccncc1)c1cc(S(=O)(=O)N2CCOCC2)ccc1Cl	7%	-8%	-11%	-24%	1%	20
Cc1cccc2cc(/C=N/NC(=O)[C@H]3C[C@@H]3c3ccccc3)c(Cl)nc12	-1%	1%	-1%	0%	-7%	31

Screening results from PubChem BioAssay.
